SMILES strings stand for the structures. “And” between values parts separate entries of the source, which are not always exact repeats. Identical values can stand only once. About 83,000 compounds went through this panel and 20% of them were active in at least one assay; those are over-represented in the sample as a whole.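 Note: values are percent growth. 100 is the growth of untreated cells, values between 100 and 0 indicate rising inhibition; between -100 and 0 indicates cell death.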 A number with no mark means an inactive call. The source made the active and inactive calls. The calls were made as follows: active = growth percent below 10; inactive = the rest.

The assay has as its system MDA-MB-468 breast. Nature of the assay: NCI-60 one-dose screen, 48 h (100 = growth as untreated, 0 = no growth, -100 = all killed). The settings on record: 10 µM unless noted.
Turning to `COc1cc(CNc2ccccc2C(=O)N2CCN(C(=O)c3cc(-c4cc(OC)c(OC)c(OC)c4)n4nc(-c5ccccc5)cc4n3)CC2)cc(OC)c1OC`, the growth is 23.1%.

Turning to `C=C1C(=O)O[C@H]2[C@H]1CC/C(Cn1cc(-c3ccccc3C(F)(F)F)nn1)=C\CC[C@@]1(C)O[C@@H]21`, the growth was -56.1% (active).

In the case of `CC(CNC(Cc1ccccc1)c1ccccc1)NC(Cc1ccccc1)c1ccccc1` (configuration not stated), the growth was 14.5%.

As for `COc1ccc(/C=C\c2cc(OC)c(OC)c(OC)c2)cc1OCC(=O)Nc1ccc2nc(C)sc2c1`, the growth is 7.78% (active).

As for `ClCc1c(Cl)c(Cl)c(Cl)c(CCl)c1Cl`, the growth is -74% (active).

In the case of `NC(=O)C1(Nc2ccc(Br)cc2)CCCC1`, the growth is 101%.

`CCOC(=O)C1=C(C)n2nc(CC#N)c(C#N)c2NC1c1ccc(Cl)cc1` (configuration not stated): the growth is 117%.

With `O=C(O)/C=C\C(=O)Nc1ccc2c(c1)Cc1cc(F)ccc1-2`, the growth was 109%.

`CC(C)(C)C1=CC(=O)C(C(C)(C)C)=CC1=O`: the growth is 96.7%.

Regarding `CCOc1cccc(Nc2nc(N)nc3[nH]c4ccc(O)cc4c23)c1`, the growth was 8.38% (active).

In the case of `CCCCCC(=C/c1ccccc1)/C=N/N=C(N)N`, the growth was -87.4% (active).

Regarding `COc1ccccc1Nc1nnc(COc2ccc(CNC(=O)CCCC/C=C/C(C)C)cc2OC)o1`, the growth was 99.7%.

As to `Nc1nc(-c2cccnc2)nc2c1sc(=S)n2-c1ccccc1`, the growth was 103%.

Consider `O=c1cc(C(F)(F)F)[nH]c(=S)[nH]1`, for which the growth is 110%.

Regarding `CC/C(=C(\c1ccc(O)cc1)c1ccc(OCCN(C)CCN(C)C(=O)CCC(=O)c2c(C)[nH]c(/C=C3\N=C(c4ccc[nH]4)C=C3OC)c2C)cc1)c1ccccc1`, the growth was 65.9%.

Regarding `Cc1ccc(C(=O)N/N=C/c2cccc(Oc3ccccc3)c2)cn1`, the growth was 58.6%.

As for `CCNC(=O)Oc1ccc(/C(=C(/C)Cc2ccc(OC)cc2)c2ccc(OCCN3CCCCC3)cc2)cc1`, the growth was 42.4%.

`CC(C)(C)c1ccc(OCCCCCCN2CCNCC2)cc1`: the growth was 10.6%.

As for `COc1ccc(-c2nnc(SCC(=O)NC3=NN=C(c4ccccc4)CS3)o2)cc1`, the growth was 105%.

With `COc1cc2c3c(n([C@H]4CCOC4)c(=O)c2cc1OC)-c1cc2c(cc1C3=O)OCO2`, the growth was 31.3%.

Turning to `CCCCCCNC(=O)Oc1ccc(/C(=C(/CC)Cc2ccccc2)c2ccc(OCCN(CC)CC)cc2)cc1`, the growth was 64.4%.

`COc1cccc(C2CC(=O)Nc3c2c(C)nn3-c2nc3ccccc3[nH]2)c1OC` (configuration not stated): the growth is 71.5%.

Turning to `COc1cccc(-c2nc3sccn3c2-c2ccnc(NCCCNS(=O)(=O)c3ccccc3)c2)c1`, the growth was 1.62% (active).

For `O=C1/C(=C/c2ccccn2)CCc2ccccc21`, the growth is 98.4%.

`CC1(C)c2[nH]c3ccccc3c2C[C@]2(C)[C@H]3C(=O)C=C4[C@@H]5C[C@@](C)(C(N)=O)CC[C@]5(C)CC[C@@]4(C)[C@]3(C)CC[C@@H]12`: the growth was 56.4%.

Regarding `C=C(CN1CC=CCC1)[C@@H]1CC[C@]2(CO)CC[C@]3(C)[C@H](CC[C@@H]4[C@@]5(C)CC[C@H](O)C(C)(C)[C@@H]5CC[C@]43C)[C@@H]12`, the growth is 89.2%.

With `C(#CCN1CCOCC1)CCCN1CCOCC1`, the growth is 93.6% and 110%.

As to `Cc1cc2ccccc2c2cc3ccccc3cc12`, the growth was 5.23% (active).

Turning to `COc1ccc(N=C(c2ccccc2)C2C(=O)c3ccccc3C2=O)cc1`, the growth is 72.5%.

Regarding `CCN(CC)c1cc2oc3cc(N)cc(=N)c-3nc2cc1C`, the growth was 38.3%.

As for `O=C1NC(=C(Cl)Cl)/C(=N/S(=O)(=O)N2CCCCC2CC2(C(F)(F)F)N=N2)N1` (configuration not stated), the growth was -44.8% (active).

Take `COc1ccc(C2C3=C(COC3=O)N(CCO)c3cc4c(cc32)CCC4)cc1` (configuration not stated): the growth is 7.26% (active).

For the compound `Cc1cc(Nc2nc(C(=O)Nc3ccccc3)nc3ccccc23)n[nH]1`, the growth was 68.9%.

`CCCCCCCC/C=C\CCCCCCCCOc1ccccc1CC(=O)NCC[N+]1(C)CCCCC1`: the growth was -9.98% (active).

Regarding `COc1ccc(-c2nn(-c3cccc(Cl)c3)cc2-c2nc(N)[nH]c(=O)c2C#N)cc1`, the growth was 73.9%.

Consider `Cc1ccc(Cc2ccc(C)cc2)cc1`, for which the growth was 96.8%.

Consider `C=C1CC2(OC1=O)C(=O)N(CCCN1C(=O)C3(CC(=C)C(=O)O3)c3ccccc31)c1ccccc12` (configuration not stated), for which the growth was -34% (active).

These data come from PubChem BioAssay (NCI).
